COUP-TFII inh – NR2F2 (human) inhibition, primary screen | P24468 | HEK293T NGFI-A luciferase reporter, luminescence | inhibition, % at 8.6 µM | 370,000 compounds, 0.7% hits | AID 686940;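 active means inhibition above a per-plate cutoff, mean inhibition of test wells between control levels plus 3 SD, cut at about 38% in these data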;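 further: cells cotransfected with COUP-TFII expression vector driving the NGFI-A reporter; 0% = median of COUP-TF2 test wells and 100% = reporter-only cells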
Efflux pump inh – inhibitors of Candida antifungal efflux pumps expressed in yeast; S. cerevisiae Candida pump triplex, Nile Red efflux; inhibition, % at 10 µM; 330,000 compounds, 0.44% hits;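 active means plate passing quality check with inhibition over a set limit, or well fluorescence over plate mean plus 4 SD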;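 further: Nile Red retained in pooled yeast measured as flow cytometry median fluorescence; 0% = buffer negative control and 100% = Enniatin B positive control; higher means more Nile Red kept so more efflux inhibition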
SRC1 inh – human NCOA1 inhibition | inhibition, % at 3.6 µM | AID 588354 | Q15788 | HEK293 GAL4-SRC1 luciferase reporter, luminescence | 360,000 compounds, 0.12% hits;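 active means inhibition above the campaign mean plus 3 SD, with each screening campaign given its own cutoff, cut at about 60% in these data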;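 further: 0% = DMSO treated cells and 100% = gossypol at 36 µM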
LRH-1 inv ag – suppresses constitutive activity of human LRH-1. inhibition, % at 3.6 µM. O00482. 360,000 compounds, 0.13% hits. AID 602396. HEK293T StAR-luciferase reporter, LRH-1 transfected, 24 h;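 active means inhibition above the mean inhibition of all tested compounds plus 3 SD, cut at about 73% in these data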;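 further: 0% = DMSO wells and 100% = reporter-only cells lacking LRH-1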
SRC3 inh – inhibits human SRC3 coactivator | Q9Y6Q9 | HEK293 GAL4-SRC3 luciferase reporter, luminescence | inhibition, % at 3.6 µM | 360,000 compounds, 0.17% hits | AID 588352;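 active means inhibition above a per-campaign cutoff, the mean of all compounds plus 3 SD, cut at about 60% in these data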;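 further: 0% = DMSO-treated cells and 100% = gossypol-treated cells at 36 µM; higher means less SRC3-driven luciferase light from the GAL4 reporter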
SRC2 inh – human SRC2 (NCOA2) inhibition; HEK293 GAL4-SRC2 luciferase reporter, luminescence; AID 651957; 370,000 compounds, 0.17% hits; Q15596; inhibition, % at 9 µM;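 active means inhibition above the mean inhibition of all tested compounds plus 3 SD, set per campaign, cut at about 52% in these data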;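 further: 0% = DMSO treated cells and 100% = cells given Gossypol at 36 µM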
Cmpd fluor yeast – flagged as fluorescent in efflux inhibitor counter-screen. shares compounds with Efflux pump inh. S. cerevisiae AD/pABC3, compound fluorescence, flow cytometry. fluorescence ratio to DMSO, % at 10 µM. 1,700 compounds, 4% hits;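 active means fluorescence ratio to DMSO above its plate's cutoff, the plate mean ratio plus 5 SD, cut at about 210% in these data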;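 further: unstained yeast with no Nile Red so the signal is compound autofluorescence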
Mdr1 pump inh – blocks the Candida albicans Mdr1 efflux pump in yeast; shares compounds with Efflux pump inh; S. cerevisiae AD/CaMDR1, Nile Red efflux, flow cytometry; inhibition, % at 10 µM; 1,700 compounds, 1% hits; AID 588518; in the data active means inhibition above about 26%;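 further: 0% = DMSO vehicle and 100% = reference inhibitor; higher means more Nile Red retained so more efflux inhibition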
Cdr2 pump inh – blocks the Candida albicans Cdr2 efflux pump in yeast; S. cerevisiae AD/CaCDR2, Nile Red retention, flow cytometry; 1,700 compounds, 4% hits; shares compounds with Efflux pump inh; Nile Red retention ratio vs DMSO, % at 10 µM; AID 588520; in the data active means Nile Red retention ratio vs DMSO above about 190%;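 further: higher ratio means more blocking of Cdr2 efflux of the dye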
Cdr1 pump inh – Candida Cdr1 efflux pump inhibition; shares compounds with Efflux pump inh; S. cerevisiae AD/CaCDR1, Nile Red efflux, flow cytometry; inhibition, % at 10 µM; 1,700 compounds, 1% hits;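 active means inhibition above the screen-wide mean plus twice its standard deviation, cut at about 32% in these data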
Numbers without * were called inactive. Compounds with a hit are over-represented: about 1.2% of the library has one in this group of screens.

For CCOc1ccc(S(=O)(=O)NCc2ccccc2OC)cc1 the results were COUP-TFII inh 12, Efflux pump inh 0, SRC1 inh 23, LRH-1 inv ag -4, SRC3 inh -3 and SRC2 inh -9.
For COc1ccc(CC(=O)O/N=C(\N)c2ccccc2)cc1OC the results were COUP-TFII inh 4, Efflux pump inh 0, SRC1 inh -20, LRH-1 inv ag -2, SRC3 inh -9, SRC2 inh -41, Cmpd fluor yeast 108, Mdr1 pump inh 0, Cdr2 pump inh 97 and Cdr1 pump inh 0.
`CS(=O)(=O)Nc1ccc2c(c1)C(=O)OC2` gave COUP-TFII inh -6, Efflux pump inh 0, SRC1 inh -11, LRH-1 inv ag 2, SRC3 inh -11 and SRC2 inh -12.
For O=C(Cc1ccccc1[N+](=O)[O-])NNC(=O)Nc1ccc2c(c1)OCO2 the results were COUP-TFII inh 0, Efflux pump inh 0, SRC1 inh -19, LRH-1 inv ag 0, SRC3 inh -23 and SRC2 inh 27.
O=C1c2cccc(O)c2C(=O)c2c(O)cc(CO)cc21 was read as Efflux pump inh 0.
Screening COc1ccc(-c2[nH]c(-c3ccc4c(c3)OCO4)nc2-c2ccccc2)cc1 returned COUP-TFII inh -4, Efflux pump inh 0.3*, SRC1 inh 3, LRH-1 inv ag -1, SRC3 inh 3, SRC2 inh 3, Cmpd fluor yeast 105, Mdr1 pump inh 0, Cdr2 pump inh 114 and Cdr1 pump inh 0.
For N=c1c2c(-c3ccccc3)c(-c3ccccc3)n(Cc3ccco3)c2ncn1CCCO the results were COUP-TFII inh -4, Efflux pump inh 0, SRC1 inh 43, LRH-1 inv ag 16, SRC3 inh 48 and SRC2 inh 7.
`CC1CC(C)CN(CCCNC(=O)CN2C(=O)CSc3ccc(S(=O)(=O)N4CCCCC4)cc32)C1` (centres undefined) gave COUP-TFII inh 0, Efflux pump inh 0.6*, SRC1 inh -9, LRH-1 inv ag -7, SRC3 inh 0, SRC2 inh -10, Cmpd fluor yeast 99, Mdr1 pump inh 0, Cdr2 pump inh 109 and Cdr1 pump inh 0.
C=CCn1c(SCc2ccc(C(=O)OC)cc2)nnc1-c1sc(N)nc1C was read as COUP-TFII inh 4, Efflux pump inh 15*, SRC1 inh 6, LRH-1 inv ag 16, SRC3 inh 16, SRC2 inh -1, Cmpd fluor yeast 106, Mdr1 pump inh 0, Cdr2 pump inh 101 and Cdr1 pump inh 0.
For CC(C)N1C(=O)S/C(=C/c2ccc(Sc3nc4ccccc4[nH]3)o2)C1=O the results were COUP-TFII inh 4, Efflux pump inh 0, SRC1 inh 10, LRH-1 inv ag 2, SRC3 inh 19 and SRC2 inh 14.
COc1cc(-c2nc(-c3ccccc3)c(-c3ccc(F)cc3)[nH]2)cc2c1OCO2 was read as COUP-TFII inh -7, Efflux pump inh 0, SRC1 inh -4, LRH-1 inv ag 11, SRC3 inh 6 and SRC2 inh 16.
For CCC(NC(=O)c1cc(COc2ccc(OC)cc2Cl)on1)c1ccncc1 (centres undefined) the results were COUP-TFII inh -8, Efflux pump inh 0, SRC1 inh -40, LRH-1 inv ag 14, SRC3 inh -29, SRC2 inh -28, Cmpd fluor yeast 82, Mdr1 pump inh 0, Cdr2 pump inh 93 and Cdr1 pump inh 0.
`C=CCn1c(=O)c2ccccc2n2c(SCC(=O)Nc3sc(C)c(CC)c3C(=O)OCC)nnc12` gave COUP-TFII inh 3, Efflux pump inh 0.5*, SRC1 inh -3, LRH-1 inv ag 12, SRC3 inh 12, SRC2 inh 3, Cmpd fluor yeast 99, Mdr1 pump inh 0, Cdr2 pump inh 116 and Cdr1 pump inh 0.
`O=C(CN1CCN(c2ncc(C(F)(F)F)cc2Cl)CC1)N1CCN(c2ncc(C(F)(F)F)cc2Cl)CC1` gave COUP-TFII inh 13, Efflux pump inh 0.8*, SRC1 inh 7, LRH-1 inv ag 6, SRC3 inh 23, SRC2 inh 8, Cmpd fluor yeast 107, Mdr1 pump inh 0, Cdr2 pump inh 112 and Cdr1 pump inh 0.
Screening CCc1ccc(/C=C2\SC(=S)N(CCC(=O)Nc3cc(C)on3)C2=O)cc1 returned COUP-TFII inh 10, Efflux pump inh 0, SRC1 inh 11, LRH-1 inv ag 3, SRC3 inh 19 and SRC2 inh 48.
For O=S(=O)(c1cccc2nonc12)N1CCN(c2ccccc2F)CC1 the results were COUP-TFII inh -4, Efflux pump inh 1.1*, SRC1 inh 3, LRH-1 inv ag 4, SRC3 inh 4, SRC2 inh 17, Cmpd fluor yeast 98, Mdr1 pump inh 0, Cdr2 pump inh 101 and Cdr1 pump inh 0.
CCC1CCCCN1C(=O)c1cc2c(=O)n3cccc(C)c3nc2s1 (centres undefined) was read as Efflux pump inh 1.7*, SRC1 inh -84, LRH-1 inv ag -6, SRC3 inh -6, Cmpd fluor yeast 107, Mdr1 pump inh 0, Cdr2 pump inh 95 and Cdr1 pump inh 0.
For COc1ccc2c(c1)[nH]c1c(N3CCSCC3)ncnc12 the results were COUP-TFII inh 19, Efflux pump inh 0, SRC1 inh -12, LRH-1 inv ag 18, SRC3 inh 26 and SRC2 inh 9.
For Cc1ccc(S(=O)(=O)c2ccc(Cl)cc2)cc1S(=O)(=O)N(C)CC(=O)O the results were COUP-TFII inh -7, Efflux pump inh 15*, SRC1 inh -18, LRH-1 inv ag 14, SRC3 inh 5, SRC2 inh -11, Cmpd fluor yeast 101, Mdr1 pump inh 0, Cdr2 pump inh 98 and Cdr1 pump inh 0.
For COCC1CCN(C(=O)c2cc(COc3ccc(OC)c4ccccc34)on2)C1 (centres undefined) the results were COUP-TFII inh -46, Efflux pump inh 7.2*, SRC1 inh -112, LRH-1 inv ag -66, SRC3 inh -62, SRC2 inh -69, Cmpd fluor yeast 105, Mdr1 pump inh 0, Cdr2 pump inh 112 and Cdr1 pump inh 0.
Screening O=[N+]([O-])c1ccccc1S(=O)(=O)N(CC1CO1)c1ccccc1 (centres undefined) returned COUP-TFII inh -15, Efflux pump inh 0, SRC1 inh -26, LRH-1 inv ag 8, SRC3 inh 1 and SRC2 inh -15.
For Cn1cc(Br)c(C(=O)Nc2sc3c(c2C(N)=O)CCC3)n1 the results were COUP-TFII inh -38, Efflux pump inh 0, SRC1 inh -54, LRH-1 inv ag -49, SRC3 inh -41, SRC2 inh -71, Cmpd fluor yeast 100, Mdr1 pump inh 0, Cdr2 pump inh 93 and Cdr1 pump inh 0.
